Assay outcomes deposited in PubChem BioAssay by National Center for Advancing Translational Sciences (NCATS).
Sampled rows, rich in hits. Any-hit rate of the full collection: about 7.7%.
HCMV antiviral = blocks human cytomegalovirus replication; HFF cells, HCMV-luciferase reporter, 72 h; hits give low values; activity change, negative = inhibition, % at 57.5 µM; 410,000 tested, 4.5% active; in the data active = activity change below about -60%; inconclusive = no clear call, values can overlap the other calls; inactive = above about -39%
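Two compound doses tested in HFFs infected with HCMV-luciferase, MOI 1 PFU/cell, 72 h at 37C. Lysate luminescence read with OneGlo; data normalized against buffer-only and 10uM Salinomycin inhibitor controls.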
RE007 growth inh = less growth of the S. pombe RE007 Vpr strain. S. pombe RE007 Vpr strain, BacTiter-Glo ATP luminescence, 24 h. Potency, µM (series often up to 92.2 µM), without a hit: at the top dose activity change, negative = less growth, most hits filed as inhibitors. 360,000 tested, 0.21% active. AID 651644; active = well fitted falling curve with a large enough effect; inconclusive = small, poorly fitted or top-dose-only effect; inactive = no such curve, though single readings can be large or run the other way; note: potency is the fitted concentration of half-maximal effect; nearly all actives have a fitted effect of over 50% in size
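Fission yeast strain RE007, carrying one chromosomally integrated HIV-1 vpr copy, was seeded at OD 0.01 in PMG+AL medium with 23 nL pinned compound. After 24 h at 30 °C and 99% humidity, viability was read by BacTiter-Glo luminescence.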
FBPA Giardia inh = blocks Giardia fructose-bisphosphate aldolase activity; purified Giardia FBPA; Potency, µM (titrated, usually from 59.6 µM), for inactives: at the highest dose activity, negative = inhibition, hits mostly inhibitors; 290,000 tested, 0.71% active; AID 2451; note: potency is the fitted concentration of half-maximal effect; nearly all actives have a fitted effect of over 55% in size
Target sequence (A8B2U2 whole entry, looked up): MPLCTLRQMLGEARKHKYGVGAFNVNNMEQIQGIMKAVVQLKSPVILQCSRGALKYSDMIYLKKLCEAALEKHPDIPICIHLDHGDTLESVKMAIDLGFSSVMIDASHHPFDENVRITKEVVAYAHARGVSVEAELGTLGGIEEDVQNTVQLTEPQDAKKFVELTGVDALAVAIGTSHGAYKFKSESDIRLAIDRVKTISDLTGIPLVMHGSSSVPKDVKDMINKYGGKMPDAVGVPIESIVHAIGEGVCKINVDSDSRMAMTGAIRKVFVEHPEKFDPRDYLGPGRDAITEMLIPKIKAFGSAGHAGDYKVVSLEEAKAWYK
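Giardia FBPA (40 nM reagent) was preincubated 10 min at RT with compound (up to 57.5 uM final), then substrate plus GAPDH/TPI/NAD/arsenate coupling system with diaphorase/resazurin was added; resorufin fluorescence (525/598 nm) was read after 20 min.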
TbPYK inhibitor = blocks Trypanosoma brucei pyruvate kinase; Potency, µM (highest dose often 76.8 µM), without a hit: top-dose activity, negative = inhibition, hits mostly inhibitors; 410,000 tested, 0.12% active; TbPYK enzyme, Kinase-Glo Plus ATP luminescence, 45 min; Q57TT1; note: potency is the fitted concentration of half-maximal effect; nearly all actives have a fitted effect of over 50% in size
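T. brucei PYK with substrate was exposed to pin-transferred compounds across a concentration series, then started with 130 uM ADP (final). After 45 min at room temperature, Kinase-Glo Plus luminescence was read, normalized and curve-fitted.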
Sm TGR inh = blocks Schistosoma mansoni thioredoxin glutathione reductase; 360,000 tested, 3% active; Potency, µM (top dose mostly 114 µM), for inactives: at the highest dose activity change, negative = inhibition, most hits filed as inhibitors; AID 485364; purified TGR, DTNB reduction, TNB absorbance 405 nm; note: potency is the fitted concentration of half-maximal effect; nearly all actives have a fitted effect of over 60% in size
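TGR 20 nM + NADPH 100 uM (dispensed conc.), cpd preinc 15 min RT; start with NADPH (500 uM addition) then DTNB (15 mM addition). Kinetic TNB absorbance, 405 nm filter. Four-parameter Hill fit across titration.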
FMDV inh = foot and mouth disease virus antiviral activity | 410,000 tested, 1.2% active | Potency, µM (top dose mostly 57.9 µM), without a hit: at the top dose activity change, negative = inhibition, most hits filed as inhibitors | FMDV antiviral cell-based qHTS; calls by dose curve; tested in HEK293T cells; note: read-out not given here; potency is the fitted concentration of half-maximal effect; nearly all actives have a fitted effect of over 45% in size
* hit, by the source's call; u = inconclusive; x = no result given; ! = not confirmed by another sample; [ ] = dose if it differs, or a comment. Unless noted, calls come from the whole dose curve; as a rule, active = well fitted curve in the direction sought with a large enough effect; inconclusive = small, poorly fitted or top-dose-only effect, or another doubt; inactive = no such curve, though single readings can be large; an effect the other way counts as inactive or inconclusive. % is set by controls: 0 for no effect and ±100 for the full control effect.

SMILES | HCMV antiviral | RE007 growth inh | FBPA Giardia inh | TbPYK inhibitor | Sm TGR inh | FMDV inh
CC1(C)Cc2c(C#N)c(NCCc3ccccc3)nc(-c3ccco3)c2CO1 | -3.0 | u | 0.0% | u | u | -28.0%
C=CCN1C(=O)NC(=O)/C(=C/c2c(CCN(C)C(=O)c3ccccc3)cc3c(c2OC)OCO3)C1=O | -2.8 | -3.4% | -6.1% | -15.4% | -18.0% | -4.1%
Cc1ccc(NC(=O)COC(=O)CCc2c[nH]c(=O)[nH]2)cc1 | 41.3 | 10.9% | -3.7% | -1.1% | 31.6µM* | -14.2%
Cc1cc(C)c(N=C2SCC(=O)N2Cc2ccco2)c(C)c1 | -17.7 | 20.4% | 16.1% | 0.6% | -20.3% | -26.4%
Cc1ccc(Cn2nc(C)c(NC(=O)c3cc(-c4ccc5c(c4)OCO5)on3)c2C)cc1 | -60.3* | 11.1% | 8.4% | 1.7% | 3.1% | -24.5%
COC(=O)NC(/C(C(=O)OC)=C(\C)NCc1ccccc1)c1ccco1 (stereo not given) | x | x | -0.2%[12.9 µM] | x | x | x
Cc1ccc2oc(/N=C(\N)NC(=O)C3CC3)nc2c1 | -5.0 | -8.3% | -0.2% | 4.9% | -11.2% | -21.9%
O=C1/C(=C/c2cccc(Cl)c2)SC(=S)N1CCC(=O)N1CCCCC1CCO (stereo not given) | -82.5* | -6.2% | x | -4.5% | -0.2% | -16.6%
O=C(Nc1ccc(F)cc1)N1CCN(c2nc3ccccc3s2)CC1 | u | -9.1% | -1.0% | -3.8% | -4.0% | 28.2µM*
O=C(CN1Cc2ccccc2OC(c2ccsc2)C1)N1CCN(Cc2ccc3c(c2)OCO3)CC1 (stereo not given) | x | x | x | x | x | 1.1%
O=C(O)c1cc([N+](=O)[O-])ccc1N1CCCCC1 | -4.1 | -4.5% | -1.1% | -7.8% | 5.9% | -12.6%
O=C(NCCn1cc(SCc2ccc(F)cc2)c2ccccc21)c1c(F)cccc1F | -21.2 | -15.1% | u | 0.8% | 9.5% | u
CCOc1ccccc1CN1CCN(Cc2ccc3cc(F)ccc3n2)CC1CCO (stereo not given) | 60.3 | 4.9% | -21.3% | -5.1% | 35.5µM* | -14.3%
Cc1oc(C)c2c(=O)cc(-c3ccc4c(c3)OCO4)cc(OC(=O)c3ccccc3Br)c12 | 7.3 | x | x | 3.7% | 44.7µM* | -11.1%
COc1ccc(S(=O)CC(=O)Nc2ccc(Cl)cc2Cl)cc1 (stereo not given) | -66.5* | 1.6% | 5.3% | -6.6% | -2.6% | -9.8%
CCOC(=O)/C(=C\C=C1/Sc2ccccc2N1CC)C(C)=O | -63.6* | -6.8% | 0.7% | 4.4% | -29.6% | 4.5%
NS(=O)(=O)c1cccc(NC(=O)c2cc(=O)c3ccccc3o2)c1 | 7.1 | -5.4% | -6.3% | -7.8% | -8.9% | 23.6%
CCOC(=O)c1cc(NC(=O)c2ccc(F)cc2)c(=O)n2c1oc1ccc(Cl)cc12 | 16.7 | x | x | 3.8% | 5.2% | -1.1%
Cc1cc(-c2ccc(C)c(S(=O)(=O)NCc3cccc(Br)c3)c2)on1 | -63.2*! | 0.3% | -2.5% | -2.3% | 3.1% | 15.1%
COc1cccc(Nc2nc(-c3sc(NC(=O)c4ccccc4)nc3C)cs2)c1 | -60.6* | -20.5% | -2.6% | -21.6% | -1.2% | -18.4%
COc1ccc(C2=NC3(CCCCCC3)N(CC(=O)Nc3cccc(Cl)c3)C2=O)cc1 | -90.6* | x | x | 4.0% | -1.0% | u
O=C1CC(N2CCN(Cc3ccc4c(c3)OCO4)CC2)C(=O)N1c1cccc(Cl)c1 (stereo not given) | -23.9 | -24.9% | 6.5% | 4.1% | 50.1µM* | x
Cn1c(SCc2ccc(F)cc2)nc2ccc(C(=O)NCc3cccc(Cl)c3)cc21 | -22.5 | x | x | -9.3% | 1.3% | -5.4%
COc1ccc(NC(=O)c2cnc(N3CCCCC3)c3ccccc23)cc1Cl | -22.2 | x | x | -0.7% | 8.5% | u
OC[C@@H]1CN(CCN2CCOCC2)C[C@H](n2cnc3c(NCc4ccc(F)cc4)ncnc32)O1 | 13.5 | -8.2% | x | 6.6% | x | -25.7%
